Bioassay records as filed in PubChem BioAssay.
Shown are actives, neighbours in structure and some others; about 10% of the full set was active somewhere.
MCF10A rereplic – DNA re-replication induction in MCF 10a cells; Potency, µM (top dose mostly 46.1 µM), most hits filed as activators; 350,000 tested, 2.9% active; MCF 10A DNA re-replication, Hoechst nuclear intensity, 48 h; further: nearly all actives have a fitted effect of over 50% in size
Gal4-VP16 FLuc – counter-screen for ROR gamma inhibitors: Gal4-VP16 reporter; Drosophila S2 Gal4-VP16 UAS-luciferase, luminescence, 20 h; Potency, µM (top dose mostly 53.6 µM), most hits filed as inhibitors; 310,000 tested, 3.5% active; AID 2546;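 further: Gal4-VP16 expression switched on by copper sulfate through the metallothionein promoter; nearly all actives have a fitted effect of over 50% in size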
ELG1 repair inh – inhibitors of ELG1-dependent DNA repair in HEK293T cells | AID 504467 | 330,000 tested, 2.3% active | HEK293T ELG1-luciferase reporter, luminescence, 16 h; DNA damage induced by 5-fluorouridine | Potency, µM (top dose mostly 46.1 µM), usual class: inhibitors; further: nearly all actives have a fitted effect of over 55% in size
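In this reporter screen, reduction of luminescence relative to DMSO vehicle indicated activity. Compounds and 5-fluorouridine were added together to 2,000 cells per well, incubated for 16 hr at 37 °C, then developed with ONE-Glo.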
RORgamma inh – ROR gamma (mouse) transcription inhibition; Drosophila S2 Gal4-RORgamma UAS-luciferase reporter, 20 h; Potency, µM (doses to about 53.6 µM), most hits filed as inhibitors; 310,000 tested, 5.4% active; AID 2551; further: nearly all actives have a fitted effect of over 60% in size
Target sequence (P51450 whole entry, looked up, the tested form may be a part): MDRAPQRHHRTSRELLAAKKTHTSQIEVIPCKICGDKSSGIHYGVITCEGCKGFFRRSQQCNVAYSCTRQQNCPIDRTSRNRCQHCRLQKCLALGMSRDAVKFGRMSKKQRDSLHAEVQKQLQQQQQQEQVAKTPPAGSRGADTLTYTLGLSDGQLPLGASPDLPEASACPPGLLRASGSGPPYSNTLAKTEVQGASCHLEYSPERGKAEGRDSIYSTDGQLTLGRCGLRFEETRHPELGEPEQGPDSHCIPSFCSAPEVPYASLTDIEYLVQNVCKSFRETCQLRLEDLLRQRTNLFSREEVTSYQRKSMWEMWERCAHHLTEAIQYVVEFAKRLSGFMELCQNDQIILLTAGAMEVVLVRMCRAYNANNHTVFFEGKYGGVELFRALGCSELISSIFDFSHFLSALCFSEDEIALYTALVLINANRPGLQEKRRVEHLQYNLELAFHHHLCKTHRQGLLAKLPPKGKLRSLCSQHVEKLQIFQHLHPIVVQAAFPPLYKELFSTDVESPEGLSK
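Schneider cells (Drosophila), stable Gal4 DBD–ROR gamma + UAS-luc; 1 hr cmpd preincubation; Cu2+ induction 700 uM final; 20 hr ambient; luminescence.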
SW480 rereplic – induces DNA re-replication in SW480 colon adenocarcinoma cells; SW480 DNA re-replication, Hoechst DNA content imaging, 48 h; Potency, µM (doses to about 46.1 µM), hits mostly activators; 340,000 tested, 1.8% active; AID 624297; further: nearly all actives have a fitted effect of over 55% in size
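Compounds, transferred as 23 nL by pin tool, were incubated with cells for 48 hr; DNA content per nucleus was then quantified by Hoechst staining and fluorescence plate imaging.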
Hits are given with their value; n = inactive; u = inconclusive; x = no result shown; [ ] = remark or other dose. The call rests on the fitted dose curve; in most records, active means well fitted curve in the direction sought with a large enough effect; inconclusive means small, poorly fitted or top-dose-only effect, or another doubt; inactive means no such curve, though single readings can be large; an effect the other way counts as inactive or inconclusive.

SMILES | MCF10A rereplic | Gal4-VP16 FLuc | ELG1 repair inh | RORgamma inh | SW480 rereplic
COc1cccc(/C=N/Nc2nccnc2Cl)c1O | 5.8µM | 7.08µM | u | 3.16µM | 0.259µM
Cc1cc2c([nH]c3ccccc32)c2c1OC(C)(C)C=C2 | u | n | u | n | u
Oc1ccc(CN2CCCCC2)c2cccnc12 | n | 7.9µM | u | 7.1µM | n
CCOc1ccc(Oc2ccc(NS(=O)(=O)c3cc(C(=O)O)ccc3Cl)cc2)cc1 | n | x | n | x | n
OC[C@H](O)[C@H](O)[C@@H](O)[C@@H](O)[C@@H]1SC(c2ccccc2)=NN1c1ccccc1 | u | n | u | 8.9µM | u
CC(=O)Nc1cccc(C(=O)NC(C)c2ccc(S(N)(=O)=O)cc2)c1 (configuration not stated) | n | n | n | n | n
COc1ccc(C(=O)C(=O)c2ccc(OCCO)cc2)cc1 | n | x | n | x | n
C[C@@H](C[C@@H](O)[C@H](O)C(C)(C)O)[C@@H]1CC[C@]2(C)C3=CC[C@H]4C(C)(C)C(=O)CC[C@]4(C)[C@H]3CC[C@@]12C | u | u | n | 4.5µM | n
Cc1c([N+](=O)[O-])cc(C(=O)Nc2ccc(Cc3ccncc3)cc2)cc1[N+](=O)[O-] | n | n | 10.3µM | n | n
Cn1cccc1/C=N/NC(=O)c1ccco1 | n | n | u | n | n
CCN(CC)S(=O)(=O)c1ccc(N2CCOCC2)c(NC(=O)Cc2ccccc2)c1 | n | n | u | n | n
Cc1c(C(=O)N(C)Cc2ccccc2)oc2c(Cl)cccc12 | 18µM | n | n | n | n
COc1cc(/C=C2\SC(=S)N(CC(=O)Nc3ccccn3)C2=O)cc(OC)c1OC | n | n | u | n | u
COc1cccc(CN2CC(C(=O)NCCc3ccc(C)s3)CCC2=O)c1 (configuration not stated) | n | n | n | n | n
CC1(C)CC(=O)C([N+](=O)[O-])=C(NCCCC(=O)O)C1 | n | n | n | n | n
c1ccc(-c2nc(-n3ccnc3)nc(-n3ccnc3)n2)cc1 | u | n | u | u | n
CCC1CCC/C1=N\NC(=O)c1ccccc1C (configuration not stated) | n | x | x | x | n
O=C(Nc1ccc(NC(=O)c2sc3ccccc3c2Cl)cc1)c1ccco1 | 12µM | u | u | n[10 µM] | u
COC(=O)c1ccc(NC(=O)CCS(=O)(=O)c2ccc3c(c2)NC(=O)C(C)S3)cc1 (configuration not stated) | n | 7.1µM | u | n | n
Cc1ccc(Sc2ncccc2N)cc1 | u | x | x | x | 21µM
CCSc1ccc(/C(N)=N/OC(=O)c2cccs2)cn1 | n | n | u | n | n
CC(C)(C)[C@@H]1COC(=O)[C@H](Cc2ccc(F)cc2)C/C=C\C[C@H](CC(=O)N(CCO)Cc2ccccc2)C(=O)N1 | n | x | 21µM | x | n
Cc1ccccc1NC(=O)CSc1nc2cc3c(cc2cc1C)CCC3 | u | n | n | n | 6.5µM
Cc1cccc(C)c1NCc1n[nH]c(=S)n1-c1ccccc1 | n | u | n | 2µM | n
O=S1(=O)Nc2c(ccc3cccnc23)-c2ccccc21 | n | 2.5µM | u | 1.3µM | n
SMILES | MCF10A rereplic | Gal4-VP16 FLuc | ELG1 repair inh | RORgamma inh | SW480 rereplic
CCOC(=O)Cc1cn(C(=O)OC(C)(C)C)c2ccccc12 | n | x | n | x | n
COC(=O)c1ccc(C(=O)OC)c(NC(=O)COC(=O)c2ccc(OC)c(OC)c2OC)c1 | n | n | 5.8µM | n | n
O=C(N/N=C/c1ccc([N+](=O)[O-])cc1)c1cccc2cc[nH]c12 | n | n | n | n | n
Cc1nc2ccccn2c1C(=O)N/N=C/c1ccccc1[N+](=O)[O-] | n | n | n | n | n
C/C(=N\NC(=O)c1ccccc1OCc1ccc(F)cc1)c1ccccn1 | n | x | u | x | n
C=CCc1cc(/C=C2/NC(=O)N(CC(=O)OC)C2=O)cc(OC)c1O | n | n | n | u | n
CSc1cccc(NC(=O)CN2C(=O)c3ccccc3S2(=O)=O)c1 | n | 13µM | n | n | n
CCCNC(=O)Cn1c(=O)/c(=C/c2ccc(-c3ccc([N+](=O)[O-])cc3)o2)s/c1=C\C(=O)C(C)(C)C | 18µM | x | x | x | 7.3µM
O=[N+]([O-])c1ccc(N2CCN(C(=S)Nc3ccccc3)CC2)cc1 | n | n | n | n | n
C/C(=N\NC(=O)c1cccnc1)c1cc2ccccc2o1 | n | n | n | n | n
CCn1cc(C(=O)N[C@@H](CCSC)C(=O)NCCCN2CCOCC2)c(=O)c2cc3c(cc21)OCO3 | n | n | n | n | n
CCOC(=O)[C@@H]1[C@H]2COc3ccccc3[C@@H]2N2C(=O)N(c3ccc(Br)cc3)C(=O)[C@]12C | n | x | n | x | 23µM
